Laboratory results taken from PubChem BioAssay AID372 (MTDP, 2006).
Out of some 100,000 compounds screened, about 770 (0.77%) were called active. For the sample, actives were picked, then their nearest neighbours and some compounds at random. A number with no mark means an inactive call. No stated cut-off is given here; in the data, active means inhibition above about 50%; inactive means the rest.

target: Gag-Pol polyprotein (Human immunodeficiency virus type 1 group M subtype B (isolate HXB2)) (UniProt P04585); assay: RNase H inhibition, HIV 1 Gag Pol polyprotein, FRET biochemical assay, screening (AID 372); conditions: HIV-1 RT RNase H, FRET RNA/DNA substrate fluorescence; at 10 µM; stronger effect = higher value

Compound | inhibition
CCOC(=O)c1ccccc1NC(=O)COc1ccc(Cl)cc1C | 50% (active)
CC1SC(c2cccc(Cl)c2)NC1=O (configuration not stated) | 0%
C#CCSc1nc(C)cc(C)c1C#N | 13%
COc1ccc(NC(=O)c2c(NC(=O)c3ccco3)sc3c2CCC3)cc1 | 15%
COc1ccc2c(c1)-c1c(ssc1=S)C(C)(C)N2C(=O)CN1C(=O)c2ccccc2C1=O | 0%
O=C(NCc1ccccn1)C(=O)Nc1ccc(Oc2ccccc2)cc1 | 54% (active)
O=C(Nc1ccc(O)c(-c2nc3ccccc3o2)c1)c1ccc(F)cc1 | 6%
Cc1ccc2[nH]c(=O)c(C(=O)/C=C/c3ccccc3Cl)c(-c3ccccc3)c2c1 | 55% (active)
CCOC(=O)c1ccc2c(c1)C1C=CCC1C(c1ccc(Br)cc1)N2 (configuration not stated) | 31%
Cc1ccc2nc(-c3ccc(C)c(NC(=S)NC(=O)c4cccc(Br)c4)c3)oc2c1 | 22%
CCCCOc1ccc(C(=O)NC(=S)Nc2cccc(Cl)c2Cl)cc1 | 15%
COc1cc(/C=N/N=C2/NC(=O)C(CC(=O)Nc3cccc(Cl)c3Cl)S2)ccc1O (configuration not stated) | 5%
COc1ccc(/C=C/C(=O)c2ccc(I)cc2)cc1 | 8%
COc1ccc(C(=O)NC(=S)Nc2ccc(Br)cc2)cc1[N+](=O)[O-] | 0%
CCCN(CCC)CCCNC(=O)/C=N\O | 6%
CC(C)Cc1ccc(-c2csc(/C(C#N)=C/Nc3ccccc3)n2)cc1 | 0%
COc1cccc(/C=C2/SC(=O)N(CNc3ccc(I)cc3)C2=O)c1 | 51% (active)
O=C(Nc1ccc(O)cc1)Nc1ccc(Cl)cc1 | 17%
CCn1c(=O)sc2cccc(Cl)c21 | 50% (active)
Cc1ccc(-c2n[nH]c(=S)n2/N=C/c2cc(Br)ccc2O)cc1 | 15%
Cc1cccc(NC(=S)NC(=O)/C=C/c2ccccc2)c1 | 6%
NC(N)=NS(=O)(=O)c1ccc(NC(=S)Nc2ccccc2)cc1 | 6%
CC1=NN(C(=O)c2cccc(O)c2)C(O)(c2ccc(Br)cc2)C1 (configuration not stated) | 8%
Cc1sc(NC(=O)c2ccc(-c3ccccc3)cc2)c(C(N)=O)c1C | 13%

Compound | inhibition
Cc1nnc(C)n1/N=C/c1ccc(O)c(O)c1 | 44%
OC1CC(c2ccccc2)NC2(CCCCC2)C1 (configuration not stated) | 2%
NS(=O)(=O)c1ccc(Nc2nc(-c3ccccn3)cs2)cc1 | 3%
COc1ccc(S(=O)(=O)N2CCN(CCN3C(=O)c4cccc5cccc(c45)C3=O)CC2)cc1 | 15%
COc1ccccc1NC(=O)c1c(NC(=O)c2cc([N+](=O)[O-])ccc2Cl)sc2c1CCCC2 | 3%
COc1ccccc1OCCOC(=O)Nc1ccc(Cl)c(Cl)c1 | 10%
Cc1cc(/C=C2/C(=O)NC(=O)N(Cc3ccco3)C2=O)c(C)n1-c1ccc([N+](=O)[O-])cc1 | 14%
COc1ccc(Cc2noc(-c3ccccc3Cl)n2)cc1OC | 23%
CC(=O)/C(=C1\NC(C)(C)Cc2ccccc21)c1ccccc1 | 3%
CC1=NN(c2ccc(S(N)(=O)=O)cc2)C(=O)/C1=C\c1ccc(-c2cccc([N+](=O)[O-])c2)o1 | 57% (active)
Cc1ccc2oc(-c3cccc(NC(=O)Cc4ccc(Cl)cc4)c3)nc2c1 | 42%
COC(=O)Cn1cc(/C=C2\C(=O)NC(=S)N(c3cccc(Cl)c3)C2=O)c2ccccc21 | 4%
COc1cc(/C=N/N2C(=O)c3cccc4cccc(c34)C2=O)cc(I)c1O | 13%
O=C(N/N=C/c1ccccc1[N+](=O)[O-])c1ccccc1 | 28%
CCN(CC)c1ccc(C(NC(C)=O)NC(C)=O)cc1 | 0%
CCCOC(=O)C1=C(C)NC(=O)NC1c1cccc2ccccc12 (configuration not stated) | 4%
C=CCN1C(=O)/C(=C/c2cc([N+](=O)[O-])ccc2OC)SC1=S | 3%
O=C(Nc1ccc2nn(-c3cccc([N+](=O)[O-])c3)nc2c1)c1ccccc1 | 22%
CCc1ccc(OCC(=O)Nc2ccc3c(c2)C(=O)c2ccccc2C3=O)cc1 | 27%
O=C(COc1cccc(Cl)c1)N/N=C\c1ccc(O)cc1 | 1%
COc1cccc2cc(-c3csc(Nc4ccc(C(C)=O)cc4)n3)c(=O)oc12 | 14%
COc1ccc(-c2nc3cc(NC(=S)NC(=O)c4ccccc4C)ccc3o2)cc1Cl | 56% (active)
O=c1cc2oc3cc(O)c(O)cc3c(-c3ccccc3[N+](=O)[O-])c-2cc1O | 69% (active)
